This note sets out measurements from PubChem BioAssay (EPA / NIEHS).

Assay [1] in a line: ATG_NFI_CIS: Attagene CIS-FACTORIAL HepG2 Assay for human Nuclear Factor I (NFI) (AID 2282989). The following applies: HepG2 cis-regulatory reporter, NFI response element transcription; actives raise or lower the signal. In outline:
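Read-out: reporter mRNA via RT-PCR plus capillary electrophoresis with fluorescence detection. Transiently transfected HepG2 (endogenous TF activity on cis promoters), 24 h compound exposure; gain or loss of signal fitted against DMSO.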

In assay [2] the target is Myc proto-oncogene protein (Homo sapiens) (UniProt P01106). Put plainly: ATG_Myc_CIS: Attagene CIS-FACTORIAL HepG2 Assay for human Myelocytomatosis (Myc) Proto-Oncogene Transcription Factor (AID 2282990). The following applies: HepG2, Attagene cis-reporter transcription factor activity; actives raise or lower the signal. In outline:
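Cells of the HepG2 human liver line bear multiple cis-driven reporter transcription units. Reporter mRNA after 24 h exposure is reverse-transcribed, amplified, labelled and resolved by capillary electrophoresis, with gain- or loss-of-signal fitting relative to DMSO.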

The nature of assay [3]: ATG_NRF2_ARE_CIS: Attagene CIS-FACTORIAL HepG2 Assay for human Nuclear Factor Erythroid 2 Related Factor 2 (NFR2) response to Antioxidant Response Elements (ARE) (AID 2282992).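 For AC50: reporter mRNA level measured by RT-PCR and capillary electrophoresis fluorescence.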 The conditions noted are these: HepG2 Attagene ARE/NRF2 reporter, transcription factor activity; actives raise or lower the signal. In short, it runs like this: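 Multiplexed reporter mRNA profiling in HepG2 after a 24 h chemical exposure. Curves fitted in both directions relative to DMSO negative control.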

Assay [4] is described as follows: ATG_Oct_MLP_CIS: Attagene CIS-FACTORIAL HepG2 Assay for human Octamer-Binding Transcription Factor (Oct) (AID 2282993). The following applies: HepG2 Attagene cis-factorial Oct reporter, mRNA; actives raise or lower the signal. In outline: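 Read-out: reporter mRNA via RT-PCR plus capillary electrophoresis of 6-FAM-labelled fragments. Transiently transfected HepG2, 24 h exposure, endogenous TF activity on cis elements. Gain or loss of signal fitted relative to DMSO.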

In assay [5] the target is Cellular tumor antigen p53 (Homo sapiens) (UniProt P04637). Put plainly: ATG_p53_CIS: Attagene CIS-FACTORIAL HepG2 Assay for human p53 Transcription Factor (AID 2282994). The following applies: HepG2 p53 cis-element reporter, Attagene mRNA; actives raise or lower the signal. In short, it runs like this: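 Multiplexed reporter mRNA assay in human HepG2 liver cells; cis-regulated units report endogenous factor activity. Values come from bidirectional curve fitting against DMSO negative control after 24 h treatment.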

In assay [6] the target is human Peroxisome Proliferator-activated Receptor alpha (PPARa), PPARA (gene 5465) (UniProt Q07869). Put plainly: ATG_PPARa_TRANS: Attagene TRANS-FACTORIAL HepG2 Assay for human Peroxisome Proliferator-activated Receptor alpha (PPARa) (AID 2283001; active = hit-call score of the fitted dose curve at least 0.9, where 1 is the maximum;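 for AC50: potency for gain of reporter signal over DMSO so agonist or activator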). In short, it runs like this:
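Read-out is fluorescence of reporter cDNA fragments resolved by capillary electrophoresis after RT-PCR. Human HepG2 liver cells carried transfected PPARa-Gal4 chimera and GAL4-UAS reporter units, treated 24 h; activity scored as increase over DMSO.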

For assay [7], the target named is Retinoic acid receptor alpha (Homo sapiens) (UniProt P10276). Put plainly: ATG_RARa_TRANS: Attagene TRANS-FACTORIAL HepG2 Assay for human Retinoic Acid Receptor alpha (RARa) (AID 2283005; active = hit-call score of the fitted dose curve at least 0.9, where 1 is the maximum). In outline: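 Reporter transcripts, measured by RT-PCR with fluorescent labeling and capillary electrophoresis after 24 h dosing, reflect activity of an exogenous human RARa–GAL4 fusion in transiently transfected HepG2. Fitted for increase relative to DMSO.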

Assay [8] deals with Peroxisome proliferator-activated receptor gamma (Homo sapiens) (UniProt P37231). Put plainly: ATG_PPARg_TRANS: Attagene TRANS-FACTORIAL HepG2 Assay for human Peroxisome Proliferator-activated Receptor-gamma (PPARg) (AID 2283007; active = hit-call score of the fitted dose curve at least 0.9, where 1 is the maximum). In outline: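 Human hepatoma HepG2, transient MRTU transfection, 24 h treatment. mRNA reporter signal by RT-PCR plus capillary electrophoresis, fluorescence detection; fitted for increase over DMSO negative control.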

The target in assay [9] is Nuclear receptor subfamily 1 group I member 2 (Homo sapiens) (UniProt O75469). Put plainly: ATG_PXR_TRANS: Attagene TRANS-FACTORIAL HepG2 Assay for human Pregnane X Receptor (PXR) (AID 2283008; active = hit-call score of the fitted dose curve at least 0.9, where 1 is the maximum). In outline:
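Measures mRNA induction of a GAL4-UAS-driven reporter in human HepG2 cells transiently expressing PXR fused to Gal4, following 24 h treatment. DMSO served as negative control and baseline.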

Assay [10] deals with human Retinoic Acid Receptor gamma (RARg), RARG (gene 5916) (UniProt P13631). Put plainly: ATG_RARg_TRANS: Attagene TRANS-FACTORIAL HepG2 Assay for human Retinoic Acid Receptor gamma (RARg) (AID 2283009; active = hit-call score of the fitted dose curve at least 0.9, where 1 is the maximum). In outline: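 Transient transfection of HepG2 with multi-reporter constructs, then 24 h chemical treatment. Total RNA isolated, reverse-transcribed, PCR-amplified, fluorescently labelled and resolved by capillary electrophoresis; activity scored as mRNA induction versus DMSO.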

For assay [11], the target named is human Peroxisome Proliferator-activated Receptor delta (PPARd), PPARD (gene 5467) (UniProt Q03181). Put plainly: ATG_PPARd_TRANS: Attagene TRANS-FACTORIAL HepG2 Assay for human Peroxisome Proliferator-activated Receptor delta (PPARd) (AID 2283002; active = hit-call score of the fitted dose curve at least 0.9, where 1 is the maximum). In short, it runs like this: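 Cell-based TRANS reporter: HepG2, transient MRTU transfection, 24 h exposure. Readout = reporter mRNA (RT-PCR/CE, 6-FAM). Gain-of-signal fit vs DMSO control.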

Assay [12] has as its target human RAR-related Orphan Receptor beta (RORb), RORB (gene 6096) (UniProt Q92753). Put plainly: ATG_RORb_TRANS: Attagene TRANS-FACTORIAL HepG2 Assay for human RAR-related Orphan Receptor beta (RORb) (AID 2283010; active = hit-call score of the fitted dose curve at least 0.9, where 1 is the maximum). In outline:
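Readout is reporter-gene mRNA induction, detected as fluorescence after RT-PCR and capillary electrophoresis, fitted for gain of signal against DMSO controls. Transiently transfected HepG2 liver cells carrying GAL4-UAS reporter constructs were treated for 24 hours.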

Assay [13] is described as follows: BSK_3C_TissueFactor: BioMAP Diversity Plus: 3C Assay for Tissue Factor Biomarker Activity (AID 2282997). The conditions noted are these: BioMAP 3C HUVEC, tissue factor biomarker readout; actives raise or lower the signal. In outline:
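Values derive from bidirectional curve fitting against DMSO of Tissue Factor ELISA signals, taken 24 h after dosing primary human umbilical vein endothelial cells.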

The nature of assay [14]: BSK_3C_uPAR: BioMAP Diversity Plus: 3C Assay for Urokinase-type plasminogen activator receptor (uPAR) Biomarker Activity (AID 2282998). The conditions noted are these: BioMAP 3C HUVEC, uPAR biomarker ELISA; actives raise or lower the signal. In outline:
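HUVEC primary cells; 24 h post-dose; uPAR by ELISA; gain or loss of signal fitted bidirectionally vs DMSO baseline.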

A short description of assay [15]: BSK_3C_VCAM1: BioMAP Diversity Plus: 3C Assay for Vascular cell adhesion molecule 1 (VCAM1) Biomarker Activity (AID 2282999). The conditions noted are these: BioMAP 3C HUVEC, VCAM1 ELISA, cytokine-stimulated; actives raise or lower the signal. In short, it runs like this: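 Endothelial cells from human umbilical vein are treated with test chemical. At 24 h, VCAM-1 is measured by ELISA, and responses in either direction are fitted relative to DMSO.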
(ELISA stands for enzyme-linked immunosorbent assay.)

Assay [16] in a line: BSK_4H_Eotaxin3: BioMAP Diversity Plus: 4H Assay for Eotaxin 3 Biomarker Activity (AID 2283000).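 For outcome: CCL26 protein level quantified by ELISA in parallel with SRB cytotoxicity check.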 The conditions noted are these: primary human endothelial cells (HUVEC); actives raise or lower the signal. In short, it runs like this:
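Endothelial primary cells (human umbilical vein) exposed to compound for 24 h. ELISA detection of Eotaxin-3.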

Read-out in assay [17]: Intercellular Adhesion Molecule 1 (ICAM1), ICAM1 (gene 3383)
Put plainly: BSK_3C_ICAM1: BioMAP Diversity Plus: 3C Assay for Intercellular Adhesion Molecule 1 (ICAM1) Biomarker Activity (AID 2283003). The conditions noted are these: primary human endothelial cells (HUVEC); actives raise or lower the signal. In outline:
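ICAM-1 levels measured by ELISA after HUVEC cultures in the 3C system had been dosed for 24 h. Gain or loss of signal relative to DMSO was fitted in both directions.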

Assay [18] is described as follows: BSK_3C_Proliferation: Cell Proliferation Assessment in the BioMAP Diversity Plus: 3C Assay (AID 2283006).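 For AC50: potency may reflect either rise or fall in cell number versus DMSO.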 The following applies: primary human endothelial cells (HUVEC). In short, it runs like this:
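Read-out is total protein by SRB absorbance at 560 nm, taken as a proxy for relative cell number. Primary human umbilical vein endothelium cultured below confluence was dosed for 48 h, TCA-fixed and SRB-stained; curves were fitted bidirectionally versus DMSO.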

For assay [19], the target named is human Retinoic Acid Receptor beta (RARb), RARB (gene 5915) (UniProt P10826). Put plainly: ATG_RARb_TRANS: Attagene TRANS-FACTORIAL HepG2 Assay for human Retinoic Acid Receptor beta (AID 2283004; active = hit-call score of the fitted dose curve at least 0.9, where 1 is the maximum). In outline: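 HepG2, transient MRTU transfection, NR–Gal4 chimera, 24 h treatment; RT-PCR plus CE fluorescence detection of reporter mRNA; gain of signal vs DMSO.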

Results filed as inconclusive are left out. Calls of active or inactive are those of the source. Rule for the calls, unless noted: active = hit-call score of the fitted dose curve at least 0.9, where 1 is the maximum; inactive = score below 0.9.

A word on the AC50: it is the midpoint of the concentration-response curve, whichever way the signal moves.

Sequence of human Retinoic Acid Receptor beta (RARb), RARB (gene 5915) (P10826 whole entry, looked up, the tested form may be a part): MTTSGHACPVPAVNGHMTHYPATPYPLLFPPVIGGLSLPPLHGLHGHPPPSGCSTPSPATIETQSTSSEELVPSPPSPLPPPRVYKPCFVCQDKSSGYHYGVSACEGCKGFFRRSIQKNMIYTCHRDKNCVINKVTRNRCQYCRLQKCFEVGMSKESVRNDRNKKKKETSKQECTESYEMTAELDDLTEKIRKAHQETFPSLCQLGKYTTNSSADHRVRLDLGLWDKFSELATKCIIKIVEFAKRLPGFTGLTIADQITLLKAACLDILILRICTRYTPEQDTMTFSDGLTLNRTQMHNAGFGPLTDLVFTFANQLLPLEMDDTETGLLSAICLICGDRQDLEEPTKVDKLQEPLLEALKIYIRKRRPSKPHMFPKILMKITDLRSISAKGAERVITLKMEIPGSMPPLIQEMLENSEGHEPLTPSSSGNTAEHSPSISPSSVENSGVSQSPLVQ
Sequence of Nuclear receptor subfamily 1 group I member 2 (Homo sapiens) (O75469 whole entry, looked up, the tested form may be a part): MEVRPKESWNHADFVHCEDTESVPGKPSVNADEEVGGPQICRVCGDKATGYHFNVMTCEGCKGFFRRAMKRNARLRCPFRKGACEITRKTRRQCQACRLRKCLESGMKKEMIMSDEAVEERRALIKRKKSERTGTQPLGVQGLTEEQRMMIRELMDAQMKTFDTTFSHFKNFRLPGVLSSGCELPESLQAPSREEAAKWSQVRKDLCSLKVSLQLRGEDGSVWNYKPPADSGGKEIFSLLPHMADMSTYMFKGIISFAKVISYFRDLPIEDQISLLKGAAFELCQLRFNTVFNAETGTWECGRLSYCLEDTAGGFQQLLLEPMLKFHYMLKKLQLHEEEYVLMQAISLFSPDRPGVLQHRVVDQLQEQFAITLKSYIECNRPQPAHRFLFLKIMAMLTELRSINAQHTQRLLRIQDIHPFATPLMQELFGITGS
Sequence of Cellular tumor antigen p53 (Homo sapiens) (P04637 whole entry, looked up): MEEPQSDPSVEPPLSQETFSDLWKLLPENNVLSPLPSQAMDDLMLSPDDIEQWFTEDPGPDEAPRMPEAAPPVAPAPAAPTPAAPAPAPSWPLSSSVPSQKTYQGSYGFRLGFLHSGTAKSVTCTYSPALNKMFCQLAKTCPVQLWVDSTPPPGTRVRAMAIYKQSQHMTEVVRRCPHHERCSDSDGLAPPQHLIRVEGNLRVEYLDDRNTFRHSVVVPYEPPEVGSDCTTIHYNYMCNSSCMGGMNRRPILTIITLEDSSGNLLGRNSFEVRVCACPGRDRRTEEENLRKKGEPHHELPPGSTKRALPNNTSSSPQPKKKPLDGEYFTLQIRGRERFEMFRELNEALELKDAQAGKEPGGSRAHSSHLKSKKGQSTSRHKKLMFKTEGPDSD
Sequence of human Retinoic Acid Receptor gamma (RARg), RARG (gene 5916) (P13631 whole entry, looked up): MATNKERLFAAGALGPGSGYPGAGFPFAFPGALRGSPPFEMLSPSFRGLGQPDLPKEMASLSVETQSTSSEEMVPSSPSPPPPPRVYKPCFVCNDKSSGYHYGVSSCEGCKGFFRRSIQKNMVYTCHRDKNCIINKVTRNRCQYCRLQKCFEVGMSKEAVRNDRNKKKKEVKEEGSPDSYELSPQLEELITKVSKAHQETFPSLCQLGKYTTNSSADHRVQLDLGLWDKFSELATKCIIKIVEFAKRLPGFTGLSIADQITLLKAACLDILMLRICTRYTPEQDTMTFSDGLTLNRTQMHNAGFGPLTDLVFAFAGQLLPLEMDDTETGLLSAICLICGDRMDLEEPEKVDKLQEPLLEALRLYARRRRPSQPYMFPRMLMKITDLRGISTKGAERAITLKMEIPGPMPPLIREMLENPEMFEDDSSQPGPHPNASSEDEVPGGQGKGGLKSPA
Sequence of human RAR-related Orphan Receptor beta (RORb), RORB (gene 6096) (Q92753 whole entry, looked up, the tested form may be a part): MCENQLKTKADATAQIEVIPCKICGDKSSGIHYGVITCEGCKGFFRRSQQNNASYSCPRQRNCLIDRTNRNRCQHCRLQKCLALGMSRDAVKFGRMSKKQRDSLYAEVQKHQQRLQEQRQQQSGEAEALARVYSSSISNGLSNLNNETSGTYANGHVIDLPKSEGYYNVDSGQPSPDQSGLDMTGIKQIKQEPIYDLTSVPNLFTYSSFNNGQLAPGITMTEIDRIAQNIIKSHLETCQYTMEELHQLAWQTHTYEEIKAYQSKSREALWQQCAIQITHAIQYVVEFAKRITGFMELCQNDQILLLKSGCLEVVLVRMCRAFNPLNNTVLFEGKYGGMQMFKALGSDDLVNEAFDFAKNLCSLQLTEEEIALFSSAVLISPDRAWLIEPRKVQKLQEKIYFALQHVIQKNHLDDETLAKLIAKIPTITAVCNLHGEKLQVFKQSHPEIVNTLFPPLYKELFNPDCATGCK
Sequence of Peroxisome proliferator-activated receptor gamma (Homo sapiens) (P37231 whole entry, looked up): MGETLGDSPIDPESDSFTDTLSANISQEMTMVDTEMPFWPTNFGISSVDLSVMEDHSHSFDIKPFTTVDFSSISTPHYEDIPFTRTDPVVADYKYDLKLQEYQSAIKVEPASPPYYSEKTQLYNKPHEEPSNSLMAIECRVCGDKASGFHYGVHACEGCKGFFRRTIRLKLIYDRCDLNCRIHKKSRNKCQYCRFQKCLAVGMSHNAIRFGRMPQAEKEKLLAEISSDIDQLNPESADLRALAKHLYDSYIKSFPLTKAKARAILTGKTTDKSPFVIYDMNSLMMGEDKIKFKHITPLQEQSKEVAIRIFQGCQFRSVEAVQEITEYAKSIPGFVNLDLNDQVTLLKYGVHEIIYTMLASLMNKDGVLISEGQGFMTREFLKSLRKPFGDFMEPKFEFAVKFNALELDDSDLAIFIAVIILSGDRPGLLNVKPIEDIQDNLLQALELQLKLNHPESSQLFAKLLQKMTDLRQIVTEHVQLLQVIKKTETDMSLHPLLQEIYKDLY
Sequence of Retinoic acid receptor alpha (Homo sapiens) (P10276 whole entry, looked up, the tested form may be a part): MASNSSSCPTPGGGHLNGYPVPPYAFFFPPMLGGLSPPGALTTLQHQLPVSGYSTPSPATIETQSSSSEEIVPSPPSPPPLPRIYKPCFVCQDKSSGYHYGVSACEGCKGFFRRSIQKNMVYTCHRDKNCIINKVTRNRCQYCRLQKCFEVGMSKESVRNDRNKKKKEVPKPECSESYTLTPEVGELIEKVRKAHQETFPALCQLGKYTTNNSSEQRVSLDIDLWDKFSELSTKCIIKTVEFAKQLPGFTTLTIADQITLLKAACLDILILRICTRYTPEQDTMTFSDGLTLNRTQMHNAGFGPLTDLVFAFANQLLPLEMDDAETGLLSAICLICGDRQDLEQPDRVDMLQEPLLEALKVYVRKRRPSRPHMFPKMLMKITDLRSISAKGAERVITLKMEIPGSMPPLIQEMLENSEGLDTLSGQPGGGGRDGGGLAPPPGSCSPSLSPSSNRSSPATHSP
Sequence of Myc proto-oncogene protein (Homo sapiens) (P01106 whole entry, looked up): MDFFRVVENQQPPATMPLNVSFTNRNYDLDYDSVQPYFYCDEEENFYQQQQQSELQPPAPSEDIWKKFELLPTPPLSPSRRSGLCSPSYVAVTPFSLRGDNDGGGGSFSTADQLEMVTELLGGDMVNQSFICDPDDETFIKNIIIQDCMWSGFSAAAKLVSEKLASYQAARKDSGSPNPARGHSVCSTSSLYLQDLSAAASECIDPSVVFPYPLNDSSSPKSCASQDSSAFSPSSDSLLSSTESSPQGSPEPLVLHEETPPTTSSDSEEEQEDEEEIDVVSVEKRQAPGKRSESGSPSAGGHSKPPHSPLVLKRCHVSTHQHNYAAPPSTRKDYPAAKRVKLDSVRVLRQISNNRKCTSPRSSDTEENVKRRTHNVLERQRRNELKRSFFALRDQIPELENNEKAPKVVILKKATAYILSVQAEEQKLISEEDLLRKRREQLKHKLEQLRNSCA
Sequence of human Peroxisome Proliferator-activated Receptor delta (PPARd), PPARD (gene 5467) (Q03181 whole entry, looked up): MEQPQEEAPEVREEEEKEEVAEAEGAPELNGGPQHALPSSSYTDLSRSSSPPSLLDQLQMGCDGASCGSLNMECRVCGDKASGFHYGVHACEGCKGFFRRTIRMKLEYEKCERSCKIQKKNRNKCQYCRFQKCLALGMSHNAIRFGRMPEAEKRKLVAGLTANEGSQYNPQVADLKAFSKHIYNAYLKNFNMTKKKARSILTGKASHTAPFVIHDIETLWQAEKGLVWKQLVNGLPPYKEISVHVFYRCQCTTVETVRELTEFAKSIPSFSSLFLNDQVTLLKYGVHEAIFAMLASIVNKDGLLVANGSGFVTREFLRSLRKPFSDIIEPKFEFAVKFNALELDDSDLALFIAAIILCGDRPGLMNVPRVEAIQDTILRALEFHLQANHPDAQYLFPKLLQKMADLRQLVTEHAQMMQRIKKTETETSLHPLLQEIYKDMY
Sequence of human Peroxisome Proliferator-activated Receptor alpha (PPARa), PPARA (gene 5465) (Q07869 whole entry, looked up, the tested form may be a part): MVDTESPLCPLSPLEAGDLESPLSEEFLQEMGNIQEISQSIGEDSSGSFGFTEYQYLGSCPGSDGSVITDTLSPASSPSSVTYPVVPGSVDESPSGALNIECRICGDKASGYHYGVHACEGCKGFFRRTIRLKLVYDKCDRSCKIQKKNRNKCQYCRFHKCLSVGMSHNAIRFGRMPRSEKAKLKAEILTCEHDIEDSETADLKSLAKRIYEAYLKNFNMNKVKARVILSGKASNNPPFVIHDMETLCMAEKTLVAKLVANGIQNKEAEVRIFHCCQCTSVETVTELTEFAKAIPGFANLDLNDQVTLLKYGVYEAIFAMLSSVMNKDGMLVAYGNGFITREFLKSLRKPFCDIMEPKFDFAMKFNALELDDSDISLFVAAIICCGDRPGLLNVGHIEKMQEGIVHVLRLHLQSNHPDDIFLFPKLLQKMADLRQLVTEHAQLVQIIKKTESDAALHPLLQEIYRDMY

On to `CC[N+](C)(CC)CC`, for which the compound was called inactive in assay [1], in assay [2], in assay [3], in [4], in [5] and in assay [6]. The outcome in assay [7], in [8], in assay [9] and in assay [10] was inactive.

In the case of `COC(=O)C=C(C)CCC=C(C)C`, the call in assay [1], in [2], in [4], in [5], in assay [6] and in assay [11] was inactive. Besides, the AC50 is 36.1 µM (active) in [3], 44.5 µM (active) in assay [8] and 4.9 µM (active) in assay [9].

For the compound `Cc1cc(C)nc(NS(=O)(=O)c2ccc(N)cc2)n1`, the outcome in assay [1], in assay [2], in assay [3], in assay [4], in assay [5] and in assay [6] was inactive. For the same compound, the compound was classed as inactive in assay [11], in assay [8], in assay [9] and in [12].

Turning to `O=c1[nH]c(=O)c2cn[nH]c2[nH]1`, the compound was classed as inactive in assay [1], in assay [2], in assay [3], in assay [4], in assay [5] and in [11]. In addition, the compound was called inactive in assay [7], in assay [8] and in [12].

With `CC(C=O)Cc1ccc(C(C)(C)C)cc1` (stereo not given), the compound was called inactive in assay [1], in assay [2], in assay [4], in assay [5] and in [11]. For the same compound, the half-maximal activity concentration (AC50) is 26.4 µM (active) in assay [3]; 31.1 µM (active) in assay [13]; 32.9 µM (active) in assay [14]; 36.4 µM (active) in assay [15]; 36 µM (active) in assay [16]; 40.7 µM (active) in assay [6]. In addition, the AC50 is 31.1 µM (active) in assay [17], 30.9 µM (active) in assay [18], 79.1 µM (active) in [8] and 23.1 µM (active) in assay [9].

For the compound `COC(C)(C)CC(C)=O`, the compound was called inactive in assay [1], in [2], in assay [3], in assay [4], in [5] and in assay [6]. Besides, the call in [11] and in assay [9] was inactive.

Regarding `CCN(CCN)c1cccc(C)c1`, the outcome in [1], in assay [2], in [3], in assay [4], in assay [5] and in [6] was inactive. The call in assay [19], in assay [8], in assay [9] and in assay [10] was inactive.

Turning to `IC(I)I`, the call in [1], in assay [2], in assay [3], in assay [4], in assay [5] and in assay [13] was inactive. The result in assay [14], in assay [15], in assay [16], in assay [6], in assay [11] and in [17] was inactive. Moreover, the result in assay [19], in assay [7], in assay [18], in assay [8], in assay [9] and in assay [10] was inactive. Further, the compound was called inactive in assay [12].

For `CN(C)CCOC(C)(c1ccccc1)c1ccccn1` (stereo not given), the outcome in assay [1], in assay [2], in assay [3], in assay [4], in assay [5] and in assay [11] was inactive. Besides, the result in [9] and in assay [10] was inactive.

Consider `CCC(C)c1cc([N+](=O)[O-])cc([N+](=O)[O-])c1OC(=O)OC(C)C` (stereo not given), for which the AC50 is 24.5 µM (active) in [1]; 5.1 µM (active) in [3]; 25 µM (active) in [5]; 9.93 µM (active) in assay [13]; 11.3 µM (active) in assay [14]; 19.4 µM (active) in assay [15]. The AC50 is 8.5 µM (active) in assay [16], 29.1 µM (active) in assay [17], 5.44 µM (active) in assay [18] and 0.774 µM (active) in assay [8]. The compound was called inactive in assay [2], in assay [4], in assay [6], in assay [11], in [19] and in assay [10]. The compound was classed as inactive in assay [12].
